Compound activity: PubChem, Johns Hopkins Ion Channel Center
Most compounds without a hit are left out; they make up all but 1.6% or so of the library.
KCNQ2 enhance: potentiators of rat KCNQ2 potassium channel; actives 0.54% (n = 310,000); B-score at 10 µM; O88943; CHO-K1 KCNQ2, FluxOR thallium flux fluorescence; stronger effect = higher value;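 active means fluorescence ratio B-score at least 3 SD of library B-scores, with initial fluorescence B-score within 3 of them, cut at about 5.3 in these data; same plate scores as AID 2156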;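 further: B-score of peak minus minimum over baseline fluorescence ratio after K+ and Tl+ stimulus; positive B-score means potentiation of KCNQ2 with more thallium influx and brighter signal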
KCNQ2 block: blocks the rat KCNQ2 potassium channel. O88943. CHO-K1 KCNQ2, FluxOR thallium flux, 20 min; stronger effect = lower value. B-score at 10 µM. actives 1.1% (n = 310,000);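 active means fluorescence ratio B-score at most minus 3 library SDs, with starting brightness B-score within 2 library SDs, cut at about -5.5 in these data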
KCNQ2 inh conf: confirmation of rat KCNQ2 potassium channel inhibitors. actives 57% (n = 1,000). shares compounds with KCNQ2 block. KCNQ2-expressing cells, thallium flux, inhibition; stronger effect = lower value. activity change, negative = inhibition, % at 10 µM;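 further: 0% = vehicle wells and values are ratio percent relative to vehicle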
KCNQ1 spec: human KCNQ1 activity in KCNQ2 inhibitor specificity screen; actives 15% (n = 1,000); KCNQ1-expressing cells, FluxOR thallium flux fluorescence; stronger effect = lower value; activity change, negative = inhibition, % at 10 µM; shares compounds with KCNQ2 block;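 active means activity change at least 3 SD of negative controls below their mean in both duplicate wells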;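 further: CHO cells stably transfected with KCNQ1 and depolarized by potassium stimulus; peak minus minimum fluorescence over baseline after thallium addition; 0% = vehicle negative control and -100% = blank without thallium stimulus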
Target sequence (P51787 whole entry, looked up): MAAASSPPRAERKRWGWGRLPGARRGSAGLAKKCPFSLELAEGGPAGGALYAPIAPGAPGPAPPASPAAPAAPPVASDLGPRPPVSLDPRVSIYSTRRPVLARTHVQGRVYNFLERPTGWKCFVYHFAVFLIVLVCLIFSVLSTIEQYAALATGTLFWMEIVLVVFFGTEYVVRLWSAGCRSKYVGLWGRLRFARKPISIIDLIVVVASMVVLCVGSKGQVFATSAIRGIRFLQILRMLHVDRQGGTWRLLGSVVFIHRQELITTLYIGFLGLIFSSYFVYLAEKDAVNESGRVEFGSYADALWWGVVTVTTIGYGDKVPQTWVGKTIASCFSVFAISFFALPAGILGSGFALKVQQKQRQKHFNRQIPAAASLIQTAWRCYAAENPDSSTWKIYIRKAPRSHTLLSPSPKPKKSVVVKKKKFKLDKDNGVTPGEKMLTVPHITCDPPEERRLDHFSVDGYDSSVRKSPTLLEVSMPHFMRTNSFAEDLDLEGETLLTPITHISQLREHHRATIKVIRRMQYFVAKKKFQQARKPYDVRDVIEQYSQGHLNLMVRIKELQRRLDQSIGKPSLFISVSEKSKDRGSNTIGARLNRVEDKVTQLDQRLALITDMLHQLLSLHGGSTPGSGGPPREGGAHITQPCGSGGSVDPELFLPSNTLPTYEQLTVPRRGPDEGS
CHO Tl ctr: KCNQ2 inhibitor counter-screen hit in parental CHO cells | AID 493029 | shares compounds with KCNQ2 block | actives 14% (n = 1,000) | activity change, % at 10 µM | thallium flux counter-screen; stronger effect = lower value;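 further: 0% = vehicle negative controls with stimulus buffer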
KCNQ2 patch conf: confirmation of rat KCNQ2 potassium channel inhibitors | actives 49% (n = 550) | KCNQ2-expressing cells, automated patch clamp current | calls only at 10 µM | shares compounds with KCNQ2 block
Starred values were filed as active, the others as inactive. Unless noted, how the calls were made is not given here.

What do the screens show for `CCOC(=O)c1cn2nc(-c3ccc(OC)cc3)cc2nc1C1CCN(C(=O)OC(C)(C)C)CC1`?
KCNQ2 enhance: -8.58; KCNQ2 block: -8.58*; KCNQ2 inh conf: inactive; KCNQ1 spec: inactive; CHO Tl ctr: inactive

Results for C=CCSc1cc(C)nc2c(-c3ccccc3)c(C)nn12 ?
KCNQ2 block: inactive

Results for COc1ccccc1OCC(=O)NN=C(Cc1ccccc1)Cc1ccccc1 ?
KCNQ2 enhance: -6.72; KCNQ2 block: -6.72*; KCNQ2 inh conf: -31.5%*; KCNQ1 spec: inactive; CHO Tl ctr: inactive; KCNQ2 patch conf: active

Results for CCN(Cc1ccccc1)S(=O)(=O)c1cc(C(=O)NCC2CCCCC2)ccc1OC ?
KCNQ2 block: inactive

How did Cc1cnc(NC(=O)c2cccs2)s1 do in these assays?
KCNQ2 enhance: 0.05; KCNQ2 block: inactive

Results for CCC(CC)COC(=O)C1=C(C)NC(=O)NC1c1cccc([N+](=O)[O-])c1 (stereo not given) ?
KCNQ2 enhance: 1.48; KCNQ2 block: inactive

What do the screens show for `COC(=O)C(NC(=O)CCc1c(C)nc2c(c(C)nn2-c2ccccc2)c1C)C(C)C` (stereo not given)?
KCNQ2 block: inactive

What do the screens show for `CC12CC3(C)CC(C)(C1)CC(C(=O)NCc1cccnc1)(C2)C3`?
KCNQ2 enhance: 1.56; KCNQ2 block: inactive

Results for Brc1cccc(/C=N/Nc2nc(N3CCCCC3)nc(N3CCCCC3)n2)c1 ?
KCNQ2 enhance: -6.89; KCNQ2 block: -6.89*; KCNQ2 inh conf: -19.0%*; KCNQ1 spec: inactive; CHO Tl ctr: inactive; KCNQ2 patch conf: inactive

How did Cc1sc2ncnc(N3CCC(C(=O)Nc4ccccc4C(C)(C)C)CC3)c2c1C do in these assays?
KCNQ2 block: inactive

How did CCN(CC)CC(=O)Nc1sc(C)c(C)c1C(=O)c1ccc(C)cc1 do in these assays?
KCNQ2 enhance: -6.61; KCNQ2 block: -6.61*; KCNQ2 inh conf: inactive; KCNQ1 spec: inactive; CHO Tl ctr: inactive

What do the screens show for `COc1ccccc1N1CCN(/N=C/c2cccc(Cl)c2)CC1`?
KCNQ2 enhance: -7.03; KCNQ2 block: -7.03*; KCNQ2 inh conf: -29.5%*; KCNQ1 spec: inactive; CHO Tl ctr: inactive; KCNQ2 patch conf: active

How did O=[N+]([O-])c1cccc(/C=N/Nc2nc(N3CCCCC3)nc(N3CCCCC3)n2)c1 do in these assays?
KCNQ2 enhance: -7.67; KCNQ2 block: -7.67*; KCNQ2 inh conf: -34.0%*; KCNQ1 spec: inactive; CHO Tl ctr: inactive; KCNQ2 patch conf: inactive

Results for COc1cc(CN2CCCCC2C(=O)Nc2ccc(Oc3ccccc3)nc2)ccc1O (stereo not given) ?
KCNQ2 block: inactive

What do the screens show for `CC(C)(C)n1nnnc1C(c1cccc(C#N)c1)N1CCC(Cc2ccccc2)CC1` (stereo not given)?
KCNQ2 enhance: 0.94; KCNQ2 block: inactive

Results for CN(Cc1ccccc1)C(=O)C1CCN(S(=O)(=O)c2ccc3nc4c(c(C(=O)O)c3c2)CCCC4)CC1 ?
KCNQ2 enhance: 0.7; KCNQ2 block: inactive

Results for COc1ccccc1N1CCN(/N=C/c2cccc(OC)c2O)CC1 ?
KCNQ2 block: inactive

What do the screens show for `Cc1ccc(NC(=O)CCC(=O)c2cccs2)cc1F`?
KCNQ2 enhance: 0.73; KCNQ2 block: inactive

What do the screens show for `O=C(CCNC(=O)c1ccc(Br)cc1)Nc1ccc(S(=O)(=O)Nc2ncccn2)cc1`?
KCNQ2 enhance: 0.94; KCNQ2 block: inactive

What do the screens show for `Cc1nc2ccccn2c1CN(C)C(=O)C1CCC(=O)N(CCc2cccc(F)c2)C1` (stereo not given)?
KCNQ2 block: inactive

What do the screens show for `O=C(CSc1nc2ccccc2c(=O)n1NC(=O)c1ccccc1)c1ccc(Cl)cc1`?
KCNQ2 enhance: -10.2; KCNQ2 block: -10.2*; KCNQ2 inh conf: -30.0%*; KCNQ1 spec: inactive; CHO Tl ctr: inactive; KCNQ2 patch conf: active

Results for Fc1ccc(-c2cc(C(F)(F)F)nc(-n3cccn3)n2)cc1 ?
KCNQ2 block: inactive

How did COc1ccc(Cl)cc1C(=O)NC(C)C do in these assays?
KCNQ2 block: inactive

What do the screens show for `O=C(O)c1cccc(N2C(=O)CSC2c2ccccc2)c1` (stereo not given)?
KCNQ2 enhance: 0.21; KCNQ2 block: inactive
